Experimental data as given in the antibiotic and cytotoxicity screens of Wong et al. (2023).
The whole screen tested about 39,000 compounds, of which about 500 (1.3%) were called active. The entries come from a sample that favours actives as a whole.

System: S. aureus RN4220
Test: growth inhibition call (relative growth <= 0.2)
Conditions: 50 µM

Structure (SMILES) | growth inhibition call
CC(=O)O[C@H]1C[C@@]2(C)[C@@H](C[C@@H](O)[C@H]3[C@@]4(C)CC[C@@H](O)[C@@H](C)[C@@H]4CC[C@@]32C)/C1=C(\CCC=C(C)C)C(=O)O | active
COc1cccc2c1C(=O)c1c(O)c3c(c(O)c1C2=O)CC(O)(C(=O)CO)CC3OC1CC(N)C(O)C(C)O1.Cl (stereo not given) | inactive
NS(=O)(=O)c1ccc(Cl)cc1[N+](=O)[O-] | inactive
O=C(O)C1=C[C@@H](O)[C@H](O)[C@H](O)C1 | inactive
CCOC(=O)c1c(C)cc(O)c(C=O)c1O | active
COC(=O)[C@@H]1CC(=O)O[C@H](C)C/C=C/C=C/[C@H](O)[C@H](C)C[C@H](CC=O)[C@H](O[C@H]2O[C@H](C)[C@@H](O[C@H]3C[C@@](C)(O)[C@@H](OC(=O)CC(C)C)[C@H](C)O3)[C@H](N(C)C)[C@H]2O)[C@H]1OC | active
CC=Cc1ccc2n(c1=O)C[C@@H]1[C@@H](CO)[C@H](C(=O)NC3CCC3)N(S(C)(=O)=O)[C@H]21 | inactive
C[C@H](O)C#Cc1ccc2c(c1)O[C@H](CN(C)C(=O)c1ccccc1)[C@@H](C)CN([C@H](C)CO)S2(=O)=O | inactive
COC(=O)CCc1ccc(OC)cc1O | inactive
CSc1nc(C)cc(NC(N)=O)n1 | inactive
C#CCOc1ccc(-c2c(C(=O)NC3CCCCC3)oc(OC)c2S(=O)(=O)c2ccc(Cl)cc2)cc1 | inactive
O=C(C[C@H]1CC[C@@H]2[C@H](COC[C@@H](O)CN2Cc2cc(F)ccc2F)O1)N[C@@H]1CCN(Cc2ccccc2)C1 | inactive
C[C@@H]1CCCCO[C@@H](CN(C)C(=O)c2ccccc2)[C@@H](C)CN([C@H](C)CO)C(=O)c2cc(NC(=O)CCCCCC(=O)Nc3ccccc3N)ccc2O1 | inactive
CO/N=C(\C(=O)N[C@@H]1C(=O)N2C(C(=O)O)=C(C[n+]3ccn4ncccc43)CS[C@H]12)c1nsc(N)n1 | inactive
O=C(N[C@H](c1ccc(Cl)cc1)c1cnccn1)C1CCN(Cc2ccc(Oc3ccccc3)cc2)CC1 | active
C[C@H]1CCCCO[C@H](CN(C)CC2CCCCC2)[C@@H](C)CN([C@@H](C)CO)C(=O)c2cc(NC(=O)Nc3cccc4ccccc34)ccc2O1 | inactive
C[C@@H]1CN([C@H](C)CO)C(=O)c2cc(NC(=O)Nc3ccc(C(F)(F)F)cc3)ccc2O[C@@H]1CN(C)CC1CCCCC1 | inactive
OCCC[C@@H](O)c1ccc(OCCO)cc1 | inactive
CCc1nc2ccc(C(=O)NCCN3CCNC3=O)cn2c1N(CC)Cc1cccc(Br)c1 | inactive
C[C@@H]1CN([C@H](C)CO)C(=O)c2cccc(NC(=O)Nc3ccc(C(F)(F)F)cc3)c2O[C@@H]1CN(C)C(=O)Nc1cccc2ccccc12 | inactive
C=CCc1ccc(O)c(OC)c1 | active
O=C(Nc1cc(C(F)(F)F)cc(C(F)(F)F)c1)Nc1c(Br)cc(Br)cc1-c1nn[nH]n1 | active
NC[C@H]1O[C@H](O[C@@H]2[C@H](O)[C@@H](O[C@H]3O[C@H](CO)[C@@H](O)[C@H](N)[C@H]3O)[C@H](N)C[C@@H]2N)[C@H](O)[C@@H](O)[C@@H]1O | inactive
COc1ccc2c3c([nH]c2c1)[C@H](CO)N(C[C@]13CN(CCc2ccccc2)C1)C(=O)CN1CCOCC1 | inactive
Nc1cccc(-n2cc(CCC(=O)NO)nn2)c1 | inactive
CO[C@@H](CN(C)C(=O)Nc1ccc(C(F)(F)F)cc1)[C@H](C)CN(Cc1ccccc1Cl)[C@@H](C)CO | inactive
CO[C@H](CN(C)S(=O)(=O)c1cn(C)cn1)[C@@H](C)CN(C(=O)Nc1ccc(C(F)(F)F)cc1)[C@H](C)CO | active
NCC1OC(OC2C(N)CC(N)C(OC3OC(CO)C(O)C(N)C3O)C2O)C(O)C(O)C1O.O=S(=O)(O)O (stereo not given) | inactive

Structure (SMILES) | growth inhibition call
C[C@H]1CN([C@@H](C)CO)C(=O)c2cc(NS(C)(=O)=O)ccc2O[C@H]1CN(C)S(=O)(=O)c1ccccc1 | inactive
Cc1noc(C)c1NC(=O)Nc1ccc2c(c1)C(=O)N([C@H](C)CO)C[C@@H](C)[C@H](CN(C)C(=O)Nc1ccc(C(F)(F)F)cc1)O2 | inactive
C[C@H](CO)N1C[C@H](C)[C@@H](CN(C)C(=O)Nc2cccc(C(F)(F)F)c2)OCc2cnnn2CCCC1=O | inactive
COC(=O)C[C@@H]1CC[C@H]2[C@@H](COC[C@@H](O)CN2S(=O)(=O)c2ccc(F)cc2)O1 | inactive
Cc1noc(C)c1NC(=O)Nc1ccc2c(c1)C(=O)N([C@H](C)CO)C[C@H](C)[C@@H](CN(C)C(=O)C1CCCCC1)OCCCC[C@@H](C)O2 | inactive
CCOC(=O)CC1=NNC(=N)SC1 | inactive
C[C@@H]1CN([C@@H](C)CO)C(=O)c2cc(NC(=O)CCC(F)(F)F)ccc2O[C@@H]1CN(C)Cc1ccc(Oc2ccccc2)cc1 | inactive
CCCNC(=O)c1cc2c(c(-c3cccc(-c4cccc(F)c4)c3)n1)[C@H](CCO)N([S@@](=O)C(C)(C)C)C2 | active
C[C@@H]1CCCCO[C@@H](CN(C)C(=O)NC2CCCCC2)[C@@H](C)CN([C@H](C)CO)C(=O)c2cc(NC(=O)Nc3cccc4ccccc34)ccc2O1 | inactive
Cc1ccc(S(=O)(=O)N(C)C[C@@H]2Oc3ncc(C#CCC(C)C)cc3C(=O)N([C@@H](C)CO)C[C@H]2C)cc1 | inactive
C[C@@H]1CN([C@H](C)CO)C(=O)c2cccc(NC(=O)Nc3cccc4ccccc34)c2O[C@@H]1CN(C)C(=O)Nc1cccc2ccccc12 | inactive
C[C@H]1CN([C@@H](C)CO)C(=O)c2cc(NS(=O)(=O)c3cn(C)cn3)ccc2O[C@@H]1CN(C)S(=O)(=O)c1cn(C)cn1 | inactive
Cc1noc(C)c1S(=O)(=O)Nc1ccc2c(c1)C(=O)N([C@@H](C)CO)C[C@H](C)[C@@H](CN(C)Cc1ccc3c(c1)OCO3)O2 | inactive
COc1cccc2c1C(=O)c1c(O)c3c(c(O)c1C2=O)C[C@](O)(C(=O)CO)C[C@H]3O[C@H]1C[C@@H](N)[C@@H](O)[C@@H](C)O1 | active
CC1=C(C(=O)O)N2C(=O)C(NC(=O)C(N)C3=CCC=CC3)C2SC1 (stereo not given) | inactive
C[C@@H]1CN([C@@H](C)CO)C(=O)Cc2cc(NC(=O)Cn3cnnn3)ccc2O[C@H]1CN(C)S(=O)(=O)c1ccc(Cl)cc1 | inactive
Cc1cccc2c3c(ccc12)C1=C(C(=O)C3=O)C(C)CO1 (stereo not given) | active
COc1ccc(S(=O)(=O)Nc2ccc3c(c2)C(=O)N([C@@H](C)CO)C[C@H](C)[C@H](CN(C)CC2CC2)O3)cc1 | inactive
NC(=O)N1C(=O)[C@H]2[C@H](C1=O)[C@H]1C=C(CCCO)[C@@H]2[C@H](c2ccc(CN3CCCC3)cc2)N1Cc1sc2ccccc2c1Cl | inactive
CN(C)C(=O)CN1CCn2cc(Cn3cncn3)nc2C1 | inactive
C[C@H](CO)N1C[C@H](C)[C@@H](CN(C)Cc2ccncc2)Oc2c(NS(=O)(=O)c3cn(C)cn3)cccc2C1=O | inactive
O=c1[nH]c(=O)c2ccccc2[nH]1 | inactive
O=C(O)P(=O)(O)O | active
C(=N\C1CCCCCCCCCCC1)/c1ccco1 | inactive
COC(=O)[C@@]12O[C@@H]1[C@H](O[C@@H]1O[C@H](CO)[C@@H](O)[C@H](O)[C@H]1O)C[C@H]1[C@]3(C)C[C@@H](c4ccoc4)OC(=O)[C@H]3CC[C@]12C | inactive
NC(=O)c1cc[n+](CC2=C(C(=O)O)N3C(=O)[C@@H](NC(=O)Cc4cccs4)[C@H]3SC2)cc1 | active
C#CCn1c(=O)c2c(OC)ccnc2n(C)c1=O | inactive
